In the supplement of paper PMC6555819:

The sequences below were run on VDR homodimer (NR concentration 270 nM) (assay: PBM binding z-score (relative to random genomic background probes); higher = stronger binding; sequences stand for … in GC…GCGATTGACAGCGTAGAATGAAGG).
Method in brief: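 Binding z-scores were set against random background probes. The data came from custom Agilent 4×180K protein-binding microarrays carrying double-stranded probes with 34-nt variable regions, incubated 1 h with ligand-free nuclear receptor dimers. Partner-specific antibodies detected binding, and scanned fluorescence was regression-normalized.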
ACAGACAGGTGAGTGAAGCTAACTCAGCTGGACG showed a PBM binding z-score of -1.08.
Sequence AGTCAAAGTTCATCTATGTAACGTAAGATATGCT has a PBM binding z-score of 4.62.
Work on ATCTCTAGGTAAAAGTTCAGTGCATCCCGAGGAT yielded a PBM binding z-score of 2.21.
In the case of ATCTCTAGGTAAAGTTAGTTCAGTGAATGCAAAT, the PBM binding z-score is reported as 1.35.
GCGACTGGGGCAAAGCAGGTGACCATAAGGTTGG was tested, and the PBM binding z-score was -0.886.
TCTTGAAGATCAAAGGTTAAGAAAGCCGAAGCCT was tested, and the PBM binding z-score was -0.364.
Work on TCTAGCAGGCCGGAGGGTCACTCAAGAGGTACGG yielded a PBM binding z-score of 0.104.
CTACCAATGTGAACAAGGTCGTTGATTACTATTC was tested, and the PBM binding z-score was 2.32.
GCTATTAGCTGAAAGGGCAACCGAATGATTCTCG was tested, and the PBM binding z-score was -0.0197.
CGAACTAGGTCAAGGACAGCGAATCTCCGCACGC was tested, and the PBM binding z-score was 0.441.
CCTACTGGGCCCTCAGGTCATTGATATCAACGTT gave a PBM binding z-score of 1.17.
CATACAGGGTCAACTAGGCCAGAGTAGGGACGGC gave a PBM binding z-score of 2.36.
For GTACCAAGGTGAAAAGGTCGTTGATGAGTAGGCG, the PBM binding z-score was 1.7.
Sequence CGTCCAAGGTCATAGGAGGTAAGTGAAGACAGAT has a PBM binding z-score of 2.6.
Sequence CGAACTAGGTCATCCAGGAAAGTGAATACATTGA has a PBM binding z-score of 1.12.
TCTAGATGGTCACGGAGGTCACACACGACGGGTA was tested, and the PBM binding z-score was 3.63.
With GGAACGAGGGCAAAGTTGATAGTATCTGTCGACG the PBM binding z-score was 1.64.
Work on TCTTGTAGATCAACAGGAGGTTAAGAAGGATCGA yielded a PBM binding z-score of -0.0476.
TCTTGTAGATCAAAGGTTCAGAAAGCCGAAGCCT gave a PBM binding z-score of 1.5.
With CGTCCAAAGTCAGCAGGTCAGTGAAAGCGACGTG the PBM binding z-score was 0.0938.
In the case of CCTTACGGGTCAACGTTATAGCACGGGTGGTACG, the PBM binding z-score is reported as 0.692.
Work on TATGCAGGGTCAAAGGCCAGAGTACGAATGTCGA yielded a PBM binding z-score of 2.66.
TCATGTAGGTAATACAGGTGAAAGTCGGCATCTA showed a PBM binding z-score of -0.0287.
CAAACTAGGTCAAAGTCAAAGTCGGTTTGTGCCA was tested, and the PBM binding z-score was 1.05.
Sequence TCGAGTAGGATAGTCGGGGCATTCAGCCAACATA has a PBM binding z-score of -0.497.
With GCTCAGAGGACAAGGTCAGAGCTTTGTCCGTAGA the PBM binding z-score was 0.78.
TCTACTAGGTCAACGATGGTCAGCTAATCTGCTA was tested, and the PBM binding z-score was 0.629.
For TCTCGGAGGACACGAAGGTCACAGCTTTCCAGAG, the PBM binding z-score was 2.9.
CGAACGAGGGCATGATTTGATAGCAAATGCCGAT was tested, and the PBM binding z-score was 0.561.
For TCAATTAGTTGAAGGGCAACCGACGAGTCCGTTT, the PBM binding z-score was 1.42.
AGTCAAAGTTCATCTAGGTAACGTGAGATATGCT showed a PBM binding z-score of 4.95.
With CGTCCTAGGTCAGCAGGTCAGTGAAAGCGACGTG the PBM binding z-score was 0.285.
Sequence CAGACTAGGTCACCGGAAGGTCAAAGTCCGCATG has a PBM binding z-score of 3.42.
For TCGAGTAGGTTACCAATGTGGCATTCAGCTTTCT, the PBM binding z-score was -0.622.
Work on TCATATAGGTAATACAGGTGGAAGTCGGCATCTA yielded a PBM binding z-score of 0.547.
With TCTAGCAGGCCAGAGGGTCACTTAAGAGGTACGG the PBM binding z-score was 0.361.
TGAATGAGGCTATAAGATCAGGGAACGTTGCAAA showed a PBM binding z-score of -0.554.
Sequence CCTGCTAGGTCATGGTTAGCTAATCTACAGTATG has a PBM binding z-score of -0.043.
In the case of GCGACTGGGGCAAAGCAGGATACCATAAGGTTGG, the PBM binding z-score is reported as -0.417.
Sequence TCTCGGAGGGCACGAAAGGTCAGAGCTCGACATC has a PBM binding z-score of 1.1.
